This is a sample that favours compounds with a hit; in the whole collection about 5% have one here.
SENP6 inh = inhibitors of human SENP6 protease. AID 2599. 330,000 tested, 1.8% active. Q9GZR1. Recombinant SENP6 catalytic domain, aminoluciferin luminescence. inhibition, % at 10 µM;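 active = inhibition above about 50% at the single tested dose, limit read from the data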
SENP8 block-1 = inhibitors of human SENP8 protease. Q96LD8. purified SENP8, Z-RLRGG-aminoluciferin cleavage, luminescence. inhibition, % at 10 µM. 330,000 tested, 1.2% active; in the data active = inhibition above about 50%
AHR act = human AHR activation; AHR-responsive luciferase reporter cells, luminescence; activation, % at 5 µM; 320,000 tested, 2.5% active; in the data active = activation above about 47%
Target sequence (P35869 whole entry, looked up): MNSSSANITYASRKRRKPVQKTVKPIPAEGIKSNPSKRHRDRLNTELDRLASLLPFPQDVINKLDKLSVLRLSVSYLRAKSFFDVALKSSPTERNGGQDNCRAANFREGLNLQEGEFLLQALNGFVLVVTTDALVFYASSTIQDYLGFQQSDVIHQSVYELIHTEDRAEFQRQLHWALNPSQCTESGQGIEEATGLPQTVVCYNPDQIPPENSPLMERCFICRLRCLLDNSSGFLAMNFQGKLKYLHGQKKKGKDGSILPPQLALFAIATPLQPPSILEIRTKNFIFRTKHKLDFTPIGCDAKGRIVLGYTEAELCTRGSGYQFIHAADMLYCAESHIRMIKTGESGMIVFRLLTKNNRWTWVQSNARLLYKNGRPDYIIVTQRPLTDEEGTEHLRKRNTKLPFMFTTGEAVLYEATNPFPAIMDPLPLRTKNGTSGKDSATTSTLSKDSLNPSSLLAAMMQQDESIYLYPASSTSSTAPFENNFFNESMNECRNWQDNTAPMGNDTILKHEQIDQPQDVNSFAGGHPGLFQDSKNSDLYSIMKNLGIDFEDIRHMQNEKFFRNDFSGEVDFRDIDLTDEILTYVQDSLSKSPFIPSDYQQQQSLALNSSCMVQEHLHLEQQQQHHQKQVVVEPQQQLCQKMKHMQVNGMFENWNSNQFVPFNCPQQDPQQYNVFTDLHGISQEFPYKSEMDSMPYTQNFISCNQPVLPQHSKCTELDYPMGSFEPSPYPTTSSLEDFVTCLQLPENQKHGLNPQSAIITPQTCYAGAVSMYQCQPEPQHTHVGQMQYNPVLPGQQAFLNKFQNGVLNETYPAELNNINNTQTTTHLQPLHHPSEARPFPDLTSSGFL
SENP7 inh = SENP7 protease inhibition. Q9BQF6. recombinant SENP7, Z-RLRGG-aminoluciferin luminescence, 40 min. inhibition, % at 5 µM. 330,000 tested, 1.5% active. AID 434973;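 active = inhibition above about 50% at the single test dose, limit read from the data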
SENP8 block-2 = SENP8 (human) protease inhibition. Q96LD8. recombinant SENP8, Nedd8 substrate fluorescence. inhibition, % at 20 µM. 360,000 tested, 0.64% active. AID 602440; in the data active = inhibition mostly above about 40%, no sharp cut-off; inactive = mostly below about 27%
EBI2 block = EBI2 (human) antagonism. P32249. EBI2 beta-arrestin recruitment, luminescence, 7a,25-OHC stimulated. inhibition, % at 5 µM. 360,000 tested, 0.81% active; in the data active = inhibition above about 38%;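 also: enzyme fragment complementation signal reports receptor beta-arrestin coupling in cells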
Numbers stand for hits; – = inactive; · = no result shown.

SMILES | SENP6 inh | SENP8 block-1 | AHR act | SENP7 inh | SENP8 block-2 | EBI2 block
O=C1CCC/C1=C/Nc1ccc2c(c1)OCO2 | – | – | 73 | – | – | –
O=C(c1ccccc1)c1ccc(-c2ccc(O)cc2)cc1 | 50 | 51 | · | – | – | –
Cc1ccc(-c2cc(-c3ccccc3Cl)[nH]n2)c(O)c1 | – | – | 86 | – | – | –
COC(=O)[C@@]1(Cc2ccc(F)cc2)[C@H]2c3cc(C(=O)N4CCCC4)n(Cc4cc(F)cc5c4OCOC5)c3C[C@H]2CN1C(=O)c1ccccc1 | · | · | · | · | – | –
C#CCN(C[C@@H]1[C@@H](OC(=O)NCC2CCCCC2)[C@@H](OC(=O)NCC2CCCCC2)Cn2c(=O)ccc(=O)n21)S(=O)(=O)c1ccc(C)cc1 | · | · | · | · | – | 81
COc1cccc(N=c2oc3ccc(OC)cc3cc2-c2nc3ccccc3[nH]2)c1 | – | – | 53 | – | – | –
N/C(=N\OC(=O)C1CCCCC1)c1ccncc1 | – | – | – | – | – | –
N#CC(C#N)=Cc1c(N2CCN(c3ccccc3)CC2)nc2ccccn2c1=O | – | – | – | – | – | –
CN(C)CCCN(C(=O)CCOc1ccccc1)c1nc2c(F)cccc2s1 | · | · | · | · | – | 47.6
COc1cc(NC(=O)c2ccno2)cc(C(=O)Nc2cccc(C(F)(F)F)c2)c1 | – | – | 63.7 | – | – | –
Cc1cc(NN)nc(NS(=O)(=O)c2ccccc2Cl)n1 | – | – | – | – | – | –
O=c1c2c([N+](=O)[O-])cc([N+](=O)[O-])cc2sn1-c1ccc(Br)cc1 | – | – | – | – | – | 78
Cc1c(O)cc2c(c1O)C(=O)CC(c1ccccc1)O2 (stereo unspecified) | – | – | 79 | – | – | –
CN(CCC#N)C(=O)COC(=O)[C@H](Cc1ccccc1)N1C(=O)c2ccccc2C1=O | – | – | 53.6 | – | – | –
CCn1ncc(/C=N\NC(=O)COc2cc(C)cc(C)c2)c1C | – | – | – | – | – | –
Cn1c(=O)[nH]c(=O)c2c1nc(NC1CCCC1)n2Cc1ccccc1 | – | – | – | – | – | –
Cc1noc(C)c1CCC(=O)N1CCCC(N2CCN(c3ccc(F)cc3)CC2)C1 (stereo unspecified) | – | – | – | – | – | –
Cn1nc(-c2ccccn2)nc2c(=O)n(C)c(=O)nc1-2 | – | 97 | – | 96 | 93 | –
NC(=O)c1sc2nc3c(cc2c1N)CCC3 | – | – | – | – | – | –
CCCS(=O)(=O)n1nc(-c2ccc(OC)cc2OC)cc1N | – | – | 62 | – | – | –
O=C(O)c1ccc(Nc2nc(-c3cccnc3)cs2)cc1 | – | – | – | – | – | –
CCn1c(NCc2cccs2)nc2ccccc21 | – | – | – | – | – | –
Cc1ccsc1/C=N/n1cnnc1 | – | – | – | – | – | –
O=C1C=C(Nc2ccc(Cl)cc2Cl)CC(c2ccco2)C1 (stereo unspecified) | – | – | – | – | – | –
Cc1nn(C2CCS(=O)(=O)C2)c(C)c1CN(C)C(=O)c1ccc(S(=O)(=O)N(C)C)cc1 (stereo unspecified) | – | – | – | – | – | –
SMILES | SENP6 inh | SENP8 block-1 | AHR act | SENP7 inh | SENP8 block-2 | EBI2 block
C/C(=N\Nc1cccc2cccnc12)c1ccccn1 | 72 | 89 | 47 | 92 | – | –
COc1ccc(C(=O)COc2nc(C)cc(C)c2C#N)cc1 | – | – | 47 | – | – | –
COc1ccc(N=Nc2cnc(C)nc2-c2ccccc2)cc1 | – | – | – | – | 45.4 | –
O=C(Nc1cc2c(oc1=O)CCCC2=O)c1ccccc1 | – | – | 62 | – | – | –
Cc1ccc(NC(=O)C2C(=O)N(C)c3ccccc32)cc1 (stereo unspecified) | – | – | 72.6 | – | – | –
CCn1c(SCC(=O)Nc2ccc(N(C)C)cc2)nnc1-c1ccco1 | – | – | – | – | – | –
CCCOc1ccc(-c2nc(OC)c3ccccc3n2)cc1 | – | – | 77.1 | – | – | –
O=C1Nc2ccccc2/C1=C/c1cnc(-c2ccccc2)[nH]1 | – | – | 73 | – | – | –
O=c1ccc(N=Nc2ccccc2)ccc1O | · | · | – | · | 43 | –
O=C(Nc1nc2c(Cl)c(Cl)ccc2s1)C1CC1 | – | – | 48 | – | – | –
O=C(Cc1ccccc1)Nc1nnc(-c2cccs2)s1 | – | – | 69 | – | – | –
O=C(NC1CC1)c1sccc1-n1cccc1 | – | – | – | – | – | –
Cc1ccc(CSCC(=O)Nc2cc(S(=O)(=O)N3CCOCC3)ccc2OCC(F)(F)F)cc1 | · | · | · | · | – | –
O=C1CCCC2=C1CC(C(=O)OCc1ccccc1)C(=O)N2Cc1ccccc1 (stereo unspecified) | · | · | · | · | – | –
Cc1cc(C)cc(C(=O)NCC(=O)OC(C)C(=O)N(C)c2ccccc2)c1 (stereo unspecified) | – | – | – | – | – | –
O=C(NCC[C@H]1CC[C@@H](NC(=O)C2CCOCC2)[C@@H](CO)O1)Nc1ccc(Cl)cc1 | · | · | · | · | – | –
O=C(Nc1ccc(F)cc1)c1cccc(N2C(=O)C3C4C=CC(C5CC45)C3C2=O)c1 (stereo unspecified) | – | – | – | – | – | –
CC(=O)NC1=NN(C(C)=O)C(c2ccccn2)S1 (stereo unspecified) | – | – | – | – | – | –
CCCC1CCc2[nH]nc(C(=O)NN)c2C1 (stereo unspecified) | – | – | – | – | – | –
C=CCn1c(O)c(N=NC(=O)CNC(=O)Cc2ccccc2)c2ccccc21 | – | – | 53.2 | – | – | –
O=C(/C=C/Nc1ccc(F)c(F)c1)c1ccc(Br)cc1 | – | – | – | 67 | – | –
CC(=O)Nc1cncc(-c2ccccc2F)n1 | · | · | · | · | – | –
COC(=O)c1ccccc1S(=O)(=O)Nc1ccc2cn[nH]c2c1 | – | – | – | – | – | –
Fc1ccc2[nH]c3c(NCCN4CCOCC4)ncnc3c2c1 | – | – | 74.9 | – | – | –
Cn1c2ccccc2c(=O)c2c(=O)n(Cc3ccccc3)c(-c3ccc(F)cc3)nc21 | – | – | – | – | – | –
SMILES | SENP6 inh | SENP8 block-1 | AHR act | SENP7 inh | SENP8 block-2 | EBI2 block
CCN(CC)C(=O)C1=C(C)N(Cc2ccc(OC)cc2)C(=O)C(CC(=O)NC2CC2)C1 (stereo unspecified) | · | · | · | · | – | –
c1cncc(-c2nc(N3CCOCC3)c3ccccc3n2)c1 | – | – | 77.5 | – | – | –
O=C(c1ccc(-c2ccccc2)cc1)c1ccc([N+](=O)[O-])cc1 | – | – | – | – | · | ·
CCOc1ccccc1C(=O)NC1CCNCC1 | – | – | – | – | – | –
Cc1cc(NCCCn2ccnc2)n2nc(C)c(-c3ccc(Cl)cc3)c2n1 | – | – | 48 | – | – | –
CC(=O)Nc1ccc(S(=O)(=O)NNc2ccc([N+](=O)[O-])cc2)cc1 | – | – | – | – | – | –
Cc1cc(NC(=O)C(C)SCC(=O)Nc2nc3c(F)cc(F)cc3s2)no1 (stereo unspecified) | – | – | – | – | – | –
CCOc1ccccc1Nc1nc(-c2sc(NC(=O)c3ccccc3)nc2C)cs1 | 72.4 | 58.8 | 72.2 | 63.9 | · | ·
c1ccc2c(c1)[nH]c1c(N3CCCC3)ncnc12 | – | – | 64.7 | – | – | –
